# Measured values from the supplement of paper PMC4466140.
# Key:
# Assay in all cases: SPOT peptide array binding signal intensity (averaged, normalized) (arbitrary units (background-subtracted, floor 0; scale differs between SH3 domains)); higher = stronger binding of the SH3 domain to the peptide
# AgAbp1 = target: AgAbp1
# Procedure, shortened: (§1)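 Binding signal is given in arbitrary units that differ between domains and is the normalized, background-subtracted spot intensity averaged across replicates. Each GST-SH3 fusion from one of four yeast species was made in E. coli BL21(DE3), purified on glutathione Sepharose and incubated at 10 μg/ml overnight at 4°C on cellulose-bound synthetic 15-mer peptides in which cysteines were replaced by serines. Detection used anti-GST antibody, an HRP anti-mouse secondary and luminol, followed by imaging and Genespotter quantification.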
# AgBbc1 = target: AgBbc1
# Procedure, shortened: as §1
# AgBem1-D1 = target: AgBem1-D1
# Procedure, shortened: as §1
# AgBzz1-D1 = target: AgBzz1-D1
# Procedure, shortened: as §1
# AgBzz1-D2 = target: AgBzz1-D2
# Procedure, shortened: as §1
# AgCyk3 = target: AgCyk3
# Procedure, shortened: as §1
# AgFus1 = target: AgFus1
# Procedure, shortened: as §1
# AgHof1 = target: AgHof1
# Procedure, shortened: as §1
# AgHse1 = target: AgHse1
# Procedure, shortened: as §1
# AgLsb1 = target: AgLsb1
# Procedure, shortened: as §1
# AgLsb4 = target: AgLsb4
# Procedure, shortened: as §1
# AgMyo5 = target: AgMyo5
# Procedure, shortened: as §1
# AgNbp2 = target: AgNbp2
# Procedure, shortened: as §1
# AgRvs167 = target: AgRvs167
# Procedure, shortened: as §1
# AgSho1 = target: AgSho1
# Procedure, shortened: as §1
# AgSla1-D1-D2 = target: AgSla1-D1-D2
# Procedure, shortened: as §1
# AgSla1-D3 = target: AgSla1-D3
# Procedure, shortened: as §1
# CaAbp1-D1 = target: CaAbp1-D1
# Procedure, shortened: as §1
# CaAbp1-D2 = target: CaAbp1-D2
# Procedure, shortened: as §1
# CaBbc1 = target: CaBbc1
# Procedure, shortened: as §1
# CaBem1-D1 = target: CaBem1-D1
# Procedure, shortened: as §1
# CaBzz1-D1 = target: CaBzz1-D1
# Procedure, shortened: as §1
# CaBzz1-D2 = target: CaBzz1-D2
# Procedure, shortened: as §1
# CaCyk3 = target: CaCyk3
# Procedure, shortened: as §1
# CaFus1 = target: CaFus1
# Procedure, shortened: as §1
# CaHof1 = target: CaHof1
# Procedure, shortened: as §1
# CaHse1 = target: CaHse1
# Procedure, shortened: as §1
# CaLsb1 = target: CaLsb1
# Procedure, shortened: as §1
# CaLsb4 = target: CaLsb4
# Procedure, shortened: as §1
# CaMyo5 = target: CaMyo5
# Procedure, shortened: as §1
# CaNbp2 = target: CaNbp2
# Procedure, shortened: as §1
# CaRvs167 = target: CaRvs167
# Procedure, shortened: as §1
# CaRvs167-3 = target: CaRvs167-3
# Procedure, shortened: as §1
# CaSho1 = target: CaSho1
# Procedure, shortened: as §1
# CaSla1-D1-D2 = target: CaSla1-D1-D2
# Procedure, shortened: as §1
# CaSla1-D3 = target: CaSla1-D3
# Procedure, shortened: as §1
# ScAbp1 = target: ScAbp1
# Procedure, shortened: as §1
# ScBbc1 = target: ScBbc1
# Procedure, shortened: as §1
# ScBem1-D1 = target: ScBem1-D1
# Procedure, shortened: as §1
# ScBzz1-D1 = target: ScBzz1-D1
# Procedure, shortened: as §1
# ScBzz1-D2 = target: ScBzz1-D2
# Procedure, shortened: as §1
# ScCyk3 = target: ScCyk3
# Procedure, shortened: as §1
# ScFus1 = target: ScFus1
# Procedure, shortened: as §1
# ScHof1 = target: ScHof1
# Procedure, shortened: as §1
# ScHse1 = target: ScHse1
# Procedure, shortened: as §1
# ScLsb1 = target: ScLsb1
# Procedure, shortened: as §1
# ScLsb2 = target: ScLsb2
# Procedure, shortened: as §1
# ScLsb3 = target: ScLsb3
# Procedure, shortened: as §1
# ScLsb4 = target: ScLsb4
# Procedure, shortened: as §1
# ScMyo3 = target: ScMyo3
# Procedure, shortened: as §1
# ScMyo5 = target: ScMyo5
# Procedure, shortened: as §1
# ScNbp2 = target: ScNbp2
# Procedure, shortened: as §1
# ScPex13 = target: ScPex13
# Procedure, shortened: as §1
# ScRvs167 = target: ScRvs167
# Procedure, shortened: as §1
# ScSho1 = target: ScSho1
# Procedure, shortened: as §1
# ScSla1-D1-D2 = target: ScSla1-D1-D2
# Procedure, shortened: as §1
# ScSla1-D3 = target: ScSla1-D3
# Procedure, shortened: as §1
# SpAbp1-D1 = target: SpAbp1-D1
# Procedure, shortened: as §1
# SpBbc1 = target: SpBbc1
# Procedure, shortened: as §1
# SpBzz1-D1 = target: SpBzz1-D1
# Procedure, shortened: as §1
# SpBzz1-D2 = target: SpBzz1-D2
# Procedure, shortened: as §1
# SpCyk3 = target: SpCyk3
# Procedure, shortened: as §1
# SpHof1 = target: SpHof1
# Procedure, shortened: as §1
# SpHof1-2 = target: SpHof1-2
# Procedure, shortened: as §1
# SpHof1-3 = target: SpHof1-3
# Procedure, shortened: as §1
# SpHse1 = target: SpHse1
# Procedure, shortened: as §1
# SpLsb1 = target: SpLsb1
# Procedure, shortened: as §1
# SpLsb4 = target: SpLsb4
# Procedure, shortened: as §1
# SpMyo1 = target: SpMyo1
# Procedure, shortened: as §1
# SpNbp2 = target: SpNbp2
# Procedure, shortened: as §1
# SpPex13 = target: SpPex13
# Procedure, shortened: as §1
# SpRvs167 = target: SpRvs167
# Procedure, shortened: as §1
# SpSla1-D1-D2 = target: SpSla1-D1-D2
# Procedure, shortened: as §1
# SpSla1-D3 = target: SpSla1-D3
# Procedure, shortened: as §1
binder,measurement,setting,value
APKHAPPPVPNETDN,SPOT peptide array binding signal intensity,AgAbp1,≤ 0
same,SPOT peptide array binding signal intensity,AgBbc1,≤ 0
same,SPOT peptide array binding signal intensity,AgBem1-D1,≤ 0
same,SPOT peptide array binding signal intensity,AgBzz1-D1,72
same,SPOT peptide array binding signal intensity,AgBzz1-D2,≤ 0
same,SPOT peptide array binding signal intensity,AgCyk3,≤ 0
same,SPOT peptide array binding signal intensity,AgFus1,≤ 0
same,SPOT peptide array binding signal intensity,AgHof1,≤ 0
same,SPOT peptide array binding signal intensity,AgHse1,≤ 0
same,SPOT peptide array binding signal intensity,AgLsb1,≤ 0
same,SPOT peptide array binding signal intensity,AgLsb4,≤ 0
same,SPOT peptide array binding signal intensity,AgMyo5,1790
same,SPOT peptide array binding signal intensity,AgNbp2,≤ 0
same,SPOT peptide array binding signal intensity,AgRvs167,≤ 0
same,SPOT peptide array binding signal intensity,AgSho1,≤ 0
same,SPOT peptide array binding signal intensity,AgSla1-D1-D2,≤ 0
same,SPOT peptide array binding signal intensity,AgSla1-D3,2.5
same,SPOT peptide array binding signal intensity,CaAbp1-D1,≤ 0
same,SPOT peptide array binding signal intensity,CaAbp1-D2,≤ 0
same,SPOT peptide array binding signal intensity,CaBbc1,0.25
same,SPOT peptide array binding signal intensity,CaBem1-D1,≤ 0
same,SPOT peptide array binding signal intensity,CaBzz1-D1,992
same,SPOT peptide array binding signal intensity,CaBzz1-D2,115
same,SPOT peptide array binding signal intensity,CaCyk3,≤ 0
same,SPOT peptide array binding signal intensity,CaFus1,≤ 0
same,SPOT peptide array binding signal intensity,CaHof1,≤ 0
same,SPOT peptide array binding signal intensity,CaHse1,1.75
same,SPOT peptide array binding signal intensity,CaLsb1,≤ 0
same,SPOT peptide array binding signal intensity,CaLsb4,≤ 0
same,SPOT peptide array binding signal intensity,CaMyo5,110
same,SPOT peptide array binding signal intensity,CaNbp2,≤ 0
same,SPOT peptide array binding signal intensity,CaRvs167,≤ 0
same,SPOT peptide array binding signal intensity,CaRvs167-3,≤ 0
same,SPOT peptide array binding signal intensity,CaSho1,≤ 0
same,SPOT peptide array binding signal intensity,CaSla1-D1-D2,≤ 0
same,SPOT peptide array binding signal intensity,CaSla1-D3,≤ 0
same,SPOT peptide array binding signal intensity,ScAbp1,≤ 0
same,SPOT peptide array binding signal intensity,ScBbc1,≤ 0
same,SPOT peptide array binding signal intensity,ScBem1-D1,≤ 0
same,SPOT peptide array binding signal intensity,ScBzz1-D1,618
same,SPOT peptide array binding signal intensity,ScBzz1-D2,≤ 0
same,SPOT peptide array binding signal intensity,ScCyk3,≤ 0
same,SPOT peptide array binding signal intensity,ScFus1,≤ 0
same,SPOT peptide array binding signal intensity,ScHof1,≤ 0
same,SPOT peptide array binding signal intensity,ScHse1,≤ 0
same,SPOT peptide array binding signal intensity,ScLsb1,≤ 0
same,SPOT peptide array binding signal intensity,ScLsb2,≤ 0
same,SPOT peptide array binding signal intensity,ScLsb3,≤ 0
same,SPOT peptide array binding signal intensity,ScLsb4,≤ 0
same,SPOT peptide array binding signal intensity,ScMyo3,1380
same,SPOT peptide array binding signal intensity,ScMyo5,1230
same,SPOT peptide array binding signal intensity,ScNbp2,≤ 0
same,SPOT peptide array binding signal intensity,ScPex13,≤ 0
same,SPOT peptide array binding signal intensity,ScRvs167,≤ 0
same,SPOT peptide array binding signal intensity,ScSho1,≤ 0
same,SPOT peptide array binding signal intensity,ScSla1-D1-D2,≤ 0
same,SPOT peptide array binding signal intensity,ScSla1-D3,≤ 0
same,SPOT peptide array binding signal intensity,SpAbp1-D1,≤ 0
same,SPOT peptide array binding signal intensity,SpBbc1,≤ 0
same,SPOT peptide array binding signal intensity,SpBzz1-D1,≤ 0
same,SPOT peptide array binding signal intensity,SpBzz1-D2,≤ 0
same,SPOT peptide array binding signal intensity,SpCyk3,≤ 0
same,SPOT peptide array binding signal intensity,SpHof1,≤ 0
same,SPOT peptide array binding signal intensity,SpHof1-2,≤ 0
same,SPOT peptide array binding signal intensity,SpHof1-3,≤ 0
same,SPOT peptide array binding signal intensity,SpHse1,140
same,SPOT peptide array binding signal intensity,SpLsb1,≤ 0
same,SPOT peptide array binding signal intensity,SpLsb4,≤ 0
same,SPOT peptide array binding signal intensity,SpMyo1,691
same,SPOT peptide array binding signal intensity,SpNbp2,≤ 0
same,SPOT peptide array binding signal intensity,SpPex13,≤ 0
same,SPOT peptide array binding signal intensity,SpRvs167,2.5
same,SPOT peptide array binding signal intensity,SpSla1-D1-D2,≤ 0
same,SPOT peptide array binding signal intensity,SpSla1-D3,≤ 0
